Screening results as filed in PubChem BioAssay.
Sampled rows, rich in hits. Any-hit rate of the full collection: about 19%.
IL1B secr inh = qHTS for Inhibitors of Inflammasome Signaling: IL-1-beta AlphaLISA Primary Screen; THP-1 LPS/ATP IL-1B secretion, AlphaLISA, 16 h; hits give low values; activity change, % at 57.5 µM; 4.7% of 360,000 active; AID 743279, 2014; in the data active = activity change below about -50%; inconclusive = mostly about -30% to -49%; note: % is set by controls: 0 for no effect and ±100 for the full control effect
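THP-1 cells pretreated 1 hr with compounds (up to 57.5 uM final), then stimulated with LPS (250 ng/mL final) plus ATP (1.25 mM final); secreted IL-1B measured by AlphaLISA after 16 hr, decreased signal indicating inhibition.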
MCF10A rereplic = A quantitative high throughput screen for small molecules that induce DNA re-replication in MCF 10a normal breast cells. Potency, µM (doses to about 46.1 µM), inactives show at the highest dose activity, positive = re-replication, most hits filed as activators. 2.9% of 350,000 active. MCF 10A DNA re-replication, Hoechst nuclear intensity, 48 h; note: potency is the fitted concentration of half-maximal effect; % of control where 0% means no effect; nearly all actives have a fitted effect of over 50% in size
SW480 rereplic = A quantitative high throughput screen for small molecules that induce DNA re-replication in SW480 colon adenocarcinoma cells; Potency, µM (top dose mostly 46.1 µM), without a hit: at the top dose re-replication activation, actives largely listed as activators; 1.8% of 340,000 active; SW480 DNA re-replication, Hoechst DNA content imaging, 48 h; note: potency is the fitted concentration of half-maximal effect; % of control where 0% means no effect; nearly all actives have a fitted effect of over 55% in size
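DNA re-replication was detected as more nuclei of elevated Hoechst intensity after 48 hr exposure to compound (23 nL pinned per well of 250 cells).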
DT40 TDP1 no CPT = qHTS for Inhibitors of human tyrosyl-DNA phosphodiesterase 1 (TDP1): qHTS in cells in absence of CPT. DT40 Tdp1-/- hTDP1 cells, no CPT, ATP luminescence, 48 h. Potency, µM (series often up to 46.2 µM), without a hit: top-dose activity change, negative = growth inhibition, most hits filed as inhibitors. 15% of 420,000 active. AID 686978, 2013; note: potency is the fitted concentration of half-maximal effect; % is set by controls: 0 for no effect and ±100 for the full control effect; nearly all actives have a fitted effect of over 55% in size
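A cellular qHTS used chicken DT40 cells lacking endogenous Tdp1 but carrying stably transfected human TDP1. Compounds were applied without camptothecin, and cell growth kinetics were judged by ATP-dependent luminescence after ≥48 hr.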
DT40 TDP1 CPT = qHTS for Inhibitors of human tyrosyl-DNA phosphodiesterase 1 (TDP1): qHTS in cells in presence of CPT; 12% of 420,000 active; Potency, µM (doses to about 46.2 µM), inactives show at the top dose activity change, negative = growth inhibition, usual class: inhibitors; AID 686979, 2013; chicken DT40 Tdp1-/-;hTDP1 cells + 20 nM CPT, ATP luminescence, 48 h; note: potency is the fitted concentration of half-maximal effect; % is set by controls: 0 for no effect and ±100 for the full control effect; nearly all actives have a fitted effect of over 55% in size
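Chicken DT40 Tdp1-/- cells stably complemented with human TDP1 were seeded at 400 cells/well in medium containing 20 nM camptothecin, exposed to pin-transferred compounds, and grown at 37 °C for at least 48 hr. Viability was read as ATP luminescence.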
Chronic BCR inh = qHTS Assay to Find Inhibitors of Chronic Active B-Cell Receptor Signaling; ABC-DLBCL IkBa-CBG/CBR reporter, luminescence ratio, 4 h; Potency, µM (titrated, usually from 46.1 µM), inactives show top-dose activity change, negative = inhibition, hits mostly inhibitors; 0.05% of 340,000 active; AID 493014, 2011; active = well fitted inhibition curve with a large enough effect in the signal ratio, with a control signal flat, not every such curve was filed as active; inconclusive = small, poorly fitted or top-dose-only effect, or effect the other way, or a change in a side signal; the % refers to the signal ratio;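 note: potency is the fitted concentration of half-maximal effect; plate controls were basal doxycycline-induced cells for no effect and cells given 10 µM MG132 for full effect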
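TMD8 human ABC-DLBCL cells with doxycycline-inducible IκBα–green luciferase fusion and unfused red luciferase, in 0.5% FBS medium; compounds up to 46 uM, 4 h at 37C. Green/red luminescence ratio, filter-overlap corrected, fitted to concentration-response curves.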
An asterisk follows results filed as active; ! = a repeat was not active; [ ] = another dose, or the depositor's remark. Unless noted, calls come from the whole dose curve; as a rule, active = well fitted curve in the direction sought with a large enough effect; inconclusive = small, poorly fitted or top-dose-only effect, or another doubt; inactive = no such curve, though single readings can be large; an effect the other way counts as inactive or inconclusive.

CCOc1ccccc1N1CC(c2nc3ccccc3n2CCOc2ccccc2)CC1=O (configuration not stated) was read as DT40 TDP1 no CPT -24% and DT40 TDP1 CPT -27%.
Screening O=[N+]([O-])c1cnc(Sc2ccncn2)c([N+](=O)[O-])c1 returned IL1B secr inh inconclusive, DT40 TDP1 no CPT 1.2µM* and DT40 TDP1 CPT 1.2µM*.
Screening CCNC(=O)C1(C)CCCN(C(=O)c2cccnc2Oc2ccccc2)C1 (configuration not stated) returned IL1B secr inh 21, DT40 TDP1 no CPT -20% and DT40 TDP1 CPT 12%.
`CCOc1ccc(N2C(=O)CC(N(Cc3ccco3)C(=O)CCC(=O)O)C2=O)cc1` (configuration not stated) gave IL1B secr inh 4, MCF10A rereplic 6%, SW480 rereplic -3%, DT40 TDP1 no CPT 3%, DT40 TDP1 CPT -2% and Chronic BCR inh 19%.
For O=c1oc2cc(O)ccc2cc1S(=O)(=O)c1ccccc1 the results were IL1B secr inh -1, MCF10A rereplic 2.6µM*, SW480 rereplic 2%, DT40 TDP1 no CPT -3%, DT40 TDP1 CPT -5% and Chronic BCR inh -6%.
CCCCCCSc1ccc([C@H]2N[C@@](Cc3ccccc3)(C(=O)OC)[C@H]3C(=O)N(C)C(=O)[C@@H]23)cc1 was read as IL1B secr inh inconclusive, MCF10A rereplic 5%, SW480 rereplic -9%[9.22 µM], DT40 TDP1 no CPT 21µM*, DT40 TDP1 CPT inconclusive and Chronic BCR inh 2%.
Screening Cc1cccn2c(=O)cc(COc3ccc(NC(=O)C(C)C)cc3)nc12 returned DT40 TDP1 no CPT 2% and DT40 TDP1 CPT 4%.
`CCCNC(=O)C1(C)CCN(Cc2cc3ccccc3o2)C1` (configuration not stated) gave IL1B secr inh 31, DT40 TDP1 no CPT inconclusive and DT40 TDP1 CPT inconclusive.
For COc1ccc(NC(=O)CSc2ccc(-c3sc(C)nc3C)nn2)cc1OC the results were IL1B secr inh inactive, MCF10A rereplic inconclusive, SW480 rereplic -12%, DT40 TDP1 no CPT 8.2µM*, DT40 TDP1 CPT inconclusive and Chronic BCR inh 5%.
`Cc1sc2ncnc(NCc3ccccc3)c2c1C` gave IL1B secr inh -68*, MCF10A rereplic 14%, SW480 rereplic 2%, DT40 TDP1 no CPT 15µM*, DT40 TDP1 CPT 13µM* and Chronic BCR inh inconclusive.
For O=C(Nc1nccs1)c1ccc2ccccc2n1 the results were IL1B secr inh 79, MCF10A rereplic -4%, SW480 rereplic -2%, DT40 TDP1 no CPT -18%, DT40 TDP1 CPT -10% and Chronic BCR inh inconclusive.
For CN(C1CCCCC1)S(=O)(=O)c1ccc(F)c(C(=O)Nc2ccc(C(F)(F)F)cc2)c1 the results were DT40 TDP1 no CPT 21µM*, DT40 TDP1 CPT 23µM* and Chronic BCR inh inconclusive.
`O=C(c1csc2c1CCCC2)N1CCN(c2cccc(C(F)(F)F)c2)CC1` gave IL1B secr inh 4, MCF10A rereplic inconclusive, SW480 rereplic 6%, DT40 TDP1 no CPT 15µM*, DT40 TDP1 CPT inconclusive and Chronic BCR inh 0%.
Screening CCN(CC)CCN(C(=O)CCS(=O)(=O)c1ccccc1)c1nc2cc(OC)c(OC)cc2s1 returned IL1B secr inh 8, MCF10A rereplic 6%, SW480 rereplic -1%, DT40 TDP1 no CPT inconclusive, DT40 TDP1 CPT inconclusive and Chronic BCR inh -3%.
Screening Cc1cc(C)n(CCCN2CCC(C(=O)Nc3cccc(-c4cccc(F)c4)c3)CC2)n1 returned IL1B secr inh -65*, MCF10A rereplic inconclusive, SW480 rereplic inconclusive, DT40 TDP1 no CPT 18µM*, DT40 TDP1 CPT inconclusive and Chronic BCR inh inconclusive.
Screening COC(C(=O)N/N=C(\C)c1ccc(C(C)(C)C)cc1)c1ccccc1 (configuration not stated) returned IL1B secr inh inconclusive, MCF10A rereplic 28%, SW480 rereplic 6%, DT40 TDP1 no CPT inconclusive, DT40 TDP1 CPT inconclusive and Chronic BCR inh inconclusive.
COc1ccc(OC)c(NC(=O)C(C)OC(=O)c2cc3ccccc3[nH]2)c1 (configuration not stated) was read as IL1B secr inh 36, MCF10A rereplic 14%, SW480 rereplic 0%, DT40 TDP1 no CPT inconclusive and DT40 TDP1 CPT inconclusive.
Screening COc1cccc(CN2CCN(C3CCN(c4ccccc4C)CC3)CC2CCO)c1 (configuration not stated) returned IL1B secr inh -1, MCF10A rereplic 7%, SW480 rereplic 6%, DT40 TDP1 no CPT 18µM*, DT40 TDP1 CPT inconclusive and Chronic BCR inh -11%.
`COc1ccc(CCN2CC(C(=O)NCCc3ccccc3C)CCC2=O)cc1` (configuration not stated) gave IL1B secr inh 1, MCF10A rereplic -14%, SW480 rereplic 0%, DT40 TDP1 no CPT -2%, DT40 TDP1 CPT inconclusive and Chronic BCR inh -1%.
C=CCc1ccc(OCc2ccc(C(=O)Nc3ccc(NC(C)=O)cc3)o2)c(OC)c1 was read as IL1B secr inh 10, MCF10A rereplic inconclusive, SW480 rereplic 1%, DT40 TDP1 no CPT 16µM*!, DT40 TDP1 CPT inconclusive and Chronic BCR inh inconclusive.
Screening CCc1ccc(S(=O)(=O)NCc2cn3cccc(C)c3n2)s1 returned IL1B secr inh 40, MCF10A rereplic 0%, SW480 rereplic -7%, DT40 TDP1 no CPT 16µM*, DT40 TDP1 CPT 18µM* and Chronic BCR inh 1%.
Screening COc1cc(NS(=O)(=O)c2ccc(OC)c(C)c2C)c(OC)cc1Cl returned IL1B secr inh -4, MCF10A rereplic inconclusive, SW480 rereplic 5.6µM*, DT40 TDP1 no CPT 3.3µM*, DT40 TDP1 CPT 4.6µM* and Chronic BCR inh inconclusive.
Screening COc1ccc(S(=O)(=O)N2CCCN(Cc3cccc(F)c3)CC2)cc1 returned IL1B secr inh -14, MCF10A rereplic 12%, SW480 rereplic 9%, DT40 TDP1 no CPT inconclusive, DT40 TDP1 CPT 21µM* and Chronic BCR inh -14%.
For CC(C(=O)Nc1nccs1)c1ccc([N+](=O)[O-])cc1 (configuration not stated) the results were IL1B secr inh 18, MCF10A rereplic 12%, SW480 rereplic -1%, DT40 TDP1 no CPT -23%, DT40 TDP1 CPT -13% and Chronic BCR inh inconclusive.
Screening Cc1ccc(C(=O)NCCc2nnc3ccc(NCCCN4CCOCC4)nn23)cc1 returned IL1B secr inh 7, MCF10A rereplic -14%, SW480 rereplic -13%, DT40 TDP1 no CPT 13%, DT40 TDP1 CPT 2% and Chronic BCR inh -1%.
